Only some compounds are listed: those with a hit (about 5.3% of all), similar ones and a draw of the others.
ALOX15B inhib – inhibitors of human 15-lipoxygenase 2 (ALOX15B); O15296; purified 15hLO-2, xylenol orange hydroperoxide absorbance; Potency, µM (series often up to 57.1 µM), for the others: at the highest dose activity change, negative = inhibition, hits mostly inhibitors; 110,000 tested, 0.56% active; also: potency is read from the fitted curve at half-maximal effect; nearly all actives have a fitted effect of over 60% in size
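Read-out: hydroperoxide product oxidises ferrous iron, measured as xylenol orange complex via the 573-to-405 nm absorbance ratio after 30 min. Reaction: 50 nM enzyme, 15 min compound preincubation, 45 uM arachidonic acid, 90 min RT, Hepes pH 7.5 with Triton X-100.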
IMPase inh – membrane-permeable compound that blocks inositol monophosphatase | 120,000 tested, under 10 active | inhibition (IP1 accumulation), % at 46.1 µM | AID 901 | CHO-M1 cells, IP1 accumulation, HTRF TR-FRET ratio; active = well fitted curve in the direction sought with a large enough effect in the signal ratio, not every such curve was filed as active; inconclusive = small, poorly fitted or top-dose-only effect, or a change in a side signal; inactive = no such curve, though single readings can be large or run the other way; the % refers to the signal ratio;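 also: cells stimulated with carbachol in lithium chloride buffer; plate controls were DMSO basal wells for no effect and reference inhibitor wells for full effect; higher means more IMPase inhibition seen as more IP1 and lower FRET ratio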
Target sequence (P97697 whole entry, looked up): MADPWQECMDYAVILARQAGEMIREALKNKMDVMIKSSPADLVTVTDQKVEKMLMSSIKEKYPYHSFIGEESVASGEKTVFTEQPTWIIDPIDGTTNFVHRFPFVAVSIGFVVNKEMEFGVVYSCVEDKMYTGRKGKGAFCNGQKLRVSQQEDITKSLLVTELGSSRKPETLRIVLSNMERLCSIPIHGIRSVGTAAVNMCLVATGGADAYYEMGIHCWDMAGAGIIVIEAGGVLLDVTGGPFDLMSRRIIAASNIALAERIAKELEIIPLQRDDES
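Carbachol-driven Gq signalling in CHO-M1 cells (2000/well) generates IP1. Compounds that block IMPase raise IP1 and so reduce the FRET signal from Eu-anti-IP1 and d2-IP1 after a 10 min room-temperature lysis.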
ALOX12 inhib – 12-hLO (ALOX12) enzyme inhibition; P18054; purified 12-hLO, xylenol orange hydroperoxide absorbance; Potency, µM (titrated, usually from 57.1 µM), inactives show at the top dose activity change, negative = inhibition, actives largely listed as inhibitors; 150,000 tested, 0.12% active; AID 1452; also: potency is read from the fitted curve at half-maximal effect; nearly all actives have a fitted effect of over 55% in size
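150 nM 12hLO, 25 mM Hepes pH 7.0 + 0.01% Triton X-100; cpd preinc 15 min RT; 40 uM arachidonic acid, 30 min RT; Fe-XO 30 min; A573/A405 ratio as read-out.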
IMPase Li inh – membrane-permeable IMPase blocker, potentiated with lithium | AID 1457 | Potency, µM (top dose mostly 59.4 µM), for inactives: top-dose activity, negative = IMPase inhibition, actives largely listed as inhibitors | CHO-M1 cells, IP1 TR-FRET (IP-One), carbachol + lithium | 210,000 tested, 0.35% active;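 also: IP1 builds up when IMPase is blocked and the TR-FRET signal falls; potency is read from the fitted curve at half-maximal effect; plate controls were basal vehicle for no effect and high inhibitor control for full effect; nearly all actives have a fitted effect of over 50% in size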
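CHO cells stably expressing M1 receptor (2000/well, cultured 16–30 h) treated 30 min at 37C with compound plus low lithium. Cytosolic IP1 by TR-FRET (665/620 ratio and 620 channel) after 10 min lysis; AC50 by Hill fit.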
HPGD block – HPGD (human) dehydrogenase inhibition | purified HPGD, NADH fluorescence kinetic, PGE2 substrate | Potency, µM, for inactives: at the highest dose activity change, negative = inhibition, most hits filed as inhibitors | 150,000 tested, 4.3% active | AID 894 | P15428; active = well fitted inhibition curve with a large enough effect, not every such curve was filed as active; inconclusive = small, poorly fitted or top-dose-only effect, or another doubt; inactive = no such curve, though single readings can be large or run the other way; also: potency is read from the fitted curve at half-maximal effect
Target sequence (P15428 whole entry, looked up): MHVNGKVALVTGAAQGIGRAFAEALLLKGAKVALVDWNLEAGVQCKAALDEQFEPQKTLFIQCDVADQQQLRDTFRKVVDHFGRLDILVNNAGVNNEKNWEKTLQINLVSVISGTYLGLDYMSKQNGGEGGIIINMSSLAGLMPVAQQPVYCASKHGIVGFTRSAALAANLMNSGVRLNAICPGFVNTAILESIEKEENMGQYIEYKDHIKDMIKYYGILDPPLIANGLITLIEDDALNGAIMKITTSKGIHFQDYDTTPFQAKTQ
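20 nM HPGD preincubated 15 min at room temperature with compound in 50 mM Tris-HCl pH 8, 0.01% Tween 20. Started with 1 mM NAD+ and 30 uM prostaglandin E2; NADH fluorescence (360/450 nm) read 5 times over 30-s intervals, last minus first.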
PNC inhibitor – inhibitors of perinucleolar compartment assembly. PC3M PTB-GFP, PNC prevalence imaging, 16 h; hits give low values. activity change (PNC), negative = inhibition, % at 10 µM. 140,000 tested, 3.1% active. AID 2417;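 active = readout at or below -70, meaning at least 70% loss of cells showing the perinucleolar compartment, a nuclear body marking cancer cells; inconclusive = readout between -30 and a set limit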;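 also: plate controls were DMSO wells for no effect and camptothecin positive control wells for full effect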
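Compounds are pinned in duplicate onto adhered PC3M cells stably expressing GFP-tagged PTB and incubated 16 h at 37 C. Cells are then fixed, nuclei stained with Hoechst, and PNC-positive cells counted.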
Active calls of the source: *; ? = inconclusive; . = no result given; ! = not confirmed by another sample; [ ] = remark or other dose. Unless noted, calls follow the shape of the dose curve; as a rule, active = well fitted curve in the direction sought with a large enough effect; inconclusive = small, poorly fitted or top-dose-only effect, or another doubt; inactive = no such curve, though single readings can be large; an effect the other way counts as inactive or inconclusive. Unless noted, % is scaled to controls: 0 for no effect and ±100 for the full control effect.

SMILES	ALOX15B inhib	IMPase inh	ALOX12 inhib	IMPase Li inh	HPGD block	PNC inhibitor
O=S(=O)(Cl)c1ccccc1	-25.4%	.	-0.8%	3.4%	-11.2%	.
CC(C)N[C@@H](C)Cc1ccc(I)cc1	15.9%	11.3	-3.1%	.	.	.
O=C(O)c1cc(N=Nc2ccc([As](=O)(O)O)cc2)ccc1O	-3.3%[11.4 µM]	.	-5.2%[11.4 µM]	-4.3%	-11.9%	.
[O-]/[N+](=N\O)c1ccccc1	-12.7%	.	-0.2%	4.6%	12.6µM*	.
C[C@H](N)c1cccc(Cl)c1Cl	13.5%	3.6	-2.8%	.	.	.
Nc1nc2c(ncn2[C@@H]2O[C@H](CO)[C@@H](O)[C@@H]2O)c(=[SH+])[nH]1.O=[N+]([O-])c1ccc(O)[c]([Hg])c1	.	.	.	22.9%	0.0251µM*	.
C[C@@H](C(=O)O)c1ccc(-c2ccccc2)c(F)c1	6.1%	1.4	-0.3%	6.3%	28.2µM*	.
CC12CN3CC(C)(CN(C1)C3c1cccs1)C2O (configuration not stated)	-4.5%	6.3	1.8%	17.6%[38.3 µM]	-13.1%	-106.5*
O=C(O)CCn1cc(C=C2C(=O)NC(=O)NC2=O)c(-c2ccc(Br)cc2)n1	.	.	-3.0%	-11.5%	28.2µM*	-8.1
COc1ccc(-n2c(C)nc3cc(C(=O)N4CCC5(CC4)OCCO5)ccc32)cc1	1.4%	-0.2	-3.1%	-3.5%[38.3 µM]	12.6µM*	8.4
c1ccc2cc3c(cc2c1)-c1cccc2cccc-3c12	4.0%	.	-2.8%	-20.9%	45.6%	.
Nc1ccccc1C(=O)OCC(=O)N1CCc2ccccc21	-3.2%	-0.3	9.7%	-5.8%[38.3 µM]	?	-24.2
Oc1c(Cl)c(Cl)c(Cl)c(Cl)c1Cl (tested in a mixture with another compound)	-5.9%[11.4 µM]	.	-1.7%[11.4 µM]	-5.5%	.	.
CN1C(=O)C(=Cc2ccc(-c3cccc(Cl)c3)o2)C(=O)N(C)C1=O	.	.	-0.1%	-14.5%	7.94µM*	-7.5
O=c1cc(-c2ccc(O)c(O)c2)oc2cc(O)cc(O)c12	15.8µM*	9.1	?	23.7%	11.2µM*!	.
C[C@@H]1[C@@H](C)N1C[C@H](O)Cn1ccnc1[N+](=O)[O-] (some centres not stated)	-4.9%[11.4 µM]	.	-2.7%[11.4 µM]	-2.5%	-12.7%	.
O=C(c1cc(C(=O)NCc2ccccc2)c(=O)n(Cc2ccccc2)c1)c1cc(Cl)ccc1O	.	.	2.9%	-4.6%	15.8µM*	?
CN1C(=O)C(=Cc2ccc(N3CCOCC3)o2)C(=O)N(C)C1=O	.	.	-1.0%	-1.5%	15.8µM*	-23.6
C[C@H]1O[C@@H](O[C@H]2[C@@H](O)C[C@H](O[C@H]3[C@@H](O)C[C@H](O[C@H]4CC[C@@]5(C)[C@H](CC[C@@H]6[C@@H]5CC[C@]5(C)[C@@H](C7=CC(=O)OC7)CC[C@]65O)C4)O[C@@H]3C)O[C@@H]2C)C[C@H](O)[C@@H]1O	.	.	-1.4%	-3.6%	-3.7%	-81.7*
CC(C)OC(=O)Nc1cccc(Cl)c1	-4.4%	.	0.7%	-1.9%	12.6µM*	.
N#CCc1ccccc1	-0.7%	.	0.3%	-5.4%	-8.4%	.
CC1CCCN(C(=O)CN2C3CCC2CC(O)(c2ccc(F)cc2)C3)C1 (configuration not stated)	.	.	.	24.1%	.	.
Cc1cc(C(=O)N2CCC3(CC2)OCCO3)cs1	2.4%	4.1	-1.6%	5.6%	?	42.0
O=S(=O)(NCCO)c1cc[c]([Sb](=[O])([OH])[OH])cc1	4.6%[11.4 µM]	.	3.6%[11.4 µM]	.	.	.
COCc1cc(C)c(C#N)c(=S)[nH]1	?	-4.2	0.2%	-9.5%[38.3 µM]	?	9.2
SMILES	ALOX15B inhib	IMPase inh	ALOX12 inhib	IMPase Li inh	HPGD block	PNC inhibitor
CCN1C(=O)C(=Cc2ccc(C)s2)C(=O)N(CC)C1=S	.	.	-18.1%	-3.8%	8.91µM*	49.8
O=C1CN(C(=O)CN2CCCCC2)C(c2ccccc2)c2cc(Br)ccc2N1 (configuration not stated)	5.0%	0.3	-4.2%	55.0%[38.3 µM]	-6.4%	-91.8*
CCN(CC)C(=O)c1ccc(NC(=O)COc2ccc([N+](=O)[O-])cc2Cl)cc1	.	.	-5.6%	1.8%	0.501µM*	-28.5
Cc1cccc(N2C(=O)NC(=O)/C(=C\c3cc(C)n(-c4sc5c(c4C#N)CCCC5)c3C)C2=O)c1C	.	-2.6	?	6.2%	3.98µM*	16.5
CC(C)(O)[C@H]1[C@H]2OC(=O)[C@@H]1[C@]1(O)C[C@H]3O[C@]34C(=O)O[C@H]2[C@]14C (tested in a mixture with another compound)	-6.1%	-1.1	5.2%	.	.	.
COc1ccc(S(=O)(=O)Cc2ccc(C(=O)N3CCC4(CC3)OCCO4)o2)cc1	-1.1%	-0.9	2.7%	-8.9%[38.3 µM]	-3.0%	13.4
Cc1cc(SCc2sc(-c3ccc(C(F)(F)F)c(F)c3)nc2C)ccc1OCC(=O)O	?	.	-1.3%	6.5%	10µM*	.
C/C=C(\C)C(=O)O[C@@H]1C(C)=C2[C@H]([C@@H]1OC(=O)CCCCCCC)[C@@](C)(OC(C)=O)C[C@@H](OC(=O)CCC)[C@@]1(O)[C@H]2OC(=O)[C@]1(C)O	14.2%	10.0	-29.6%	.	.	.
CCCCOC(C)=O	4.2%	.	-2.2%	-16.9%	-10.0%	.
CC(C)CCNC(=O)c1cc(C(=O)c2cc(Br)ccc2O)cn(CCC(C)C)c1=O	.	.	.	-7.1%	.	.
CN1C(=O)C(=Cc2ccc(N3CCCCCC3)o2)C(=O)N(C)C1=S	-9.3%	-4.4	3.2%	8.5%[38.3 µM]	-14.7%	4.0
CCn1cc(C(=O)O)c(=O)c2cc3c(cc21)OCO3	8.0%	1.2[20.6 µM]	-5.0%	7.94µM*!	-12.4%	?
Cc1nc2cc(C(=O)N3CCC4(CC3)OCCO4)ccc2n1-c1ccc(Br)cc1	12.1%	-5.8	-3.1%	-8.0%[38.3 µM]	8.91µM*	33.9
Cc1ccc(Sc2ccc(C=C3C(=O)N(C)C(=O)N(C)C3=O)o2)cc1	.	.	.	-4.8%	.	.
C=CCN1C(=O)/C(=C/c2cc(C)n(-c3ccccn3)c2C)C(=O)NC1=S	.	.	-0.2%	4.5%	12.6µM*	-16.9
CCCC1C(C#N)=C(N)Oc2c1c(=O)oc1ccccc21 (configuration not stated)	.	0.4	-1.4%	-3.3%	-4.7%	-97.8*
Ic1ccccc1CN[C@@H]1C2CCN(CC2)[C@H]1C(c1ccccc1)c1ccccc1	35.8%	9.5	-3.3%	.	.	.
CC(C)n1cc2c3c(cccc31)[C@@H]1C[C@H](C(=O)O[C@@H](C)[C@H](C)O)CN(C)[C@H]1C2	19.3%	0.5	-2.2%	.	.	.
CC1CCCN(C(=O)CCl)C1 (configuration not stated)	.	.	-0.3%	2.7%	-6.0%	-116.0*
CSC([N-]/N=C/c1cccc(C)n1)=[S]=[Cu].CS[C@H]([S-])[N-]/N=C/c1cccc(C)n1	3.16µM*	.	?	.	.	.
N[C@H](Cc1ccccc1)c1nn[nH]n1	1.4%[11.4 µM]	.	0.2%[11.4 µM]	3.0%	-0.3%	.
C[C@@H]1Cc2cc3c(cc2C(c2ccc(N)cc2)=NN1)OCO3	14.1%	-0.4	-1.8%	.	.	.

Source: PubChem BioAssay (National Center for Advancing Translational Sciences (NCATS))
